Consider 28 molecules from PubChem BioAssay (EPA / NIEHS).

Broadly, the AC50 is the concentration giving half of the maximal activity seen.

Assay [1] deals with Nuclear respiratory factor 1 (Homo sapiens) (UniProt Q16656). As to the kind of experiment: ATG_NRF1_CIS: Attagene CIS-FACTORIAL HepG2 Assay for human Nuclear Respiratory Factor 1 (NRF1) Orphan Gene (AID 2282987). The conditions noted are these: HepG2 NRF1 cis-element reporter, Attagene multiplex; actives raise or lower the signal. In outline: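 Using DMSO as baseline, gain- or loss-of-signal was fitted for reporter mRNA levels in HepG2 cells transiently transfected with cis-regulated reporter units. Samples were taken 24 h after dosing and read by RT-PCR with capillary electrophoresis.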

A short description of assay [2]: ATG_NFI_CIS: Attagene CIS-FACTORIAL HepG2 Assay for human Nuclear Factor I (NFI) (AID 2282989). The conditions noted are these: HepG2 cis-regulatory reporter, NFI response element transcription; actives raise or lower the signal. In short, it runs like this:
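After transient transfection of HepG2 with cis-promoter reporter constructs and 24 h dosing, RNA is reverse-transcribed, amplified, 6-FAM end-labelled and HpaI-digested before capillary analysis. Bidirectional curve fitting against DMSO.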

For assay [3], the target named is Myc proto-oncogene protein (Homo sapiens) (UniProt P01106). Description: ATG_Myc_CIS: Attagene CIS-FACTORIAL HepG2 Assay for human Myelocytomatosis (Myc) Proto-Oncogene Transcription Factor (AID 2282990). Conditions: HepG2, Attagene cis-reporter transcription factor activity; actives raise or lower the signal. In outline: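 Cells of the HepG2 human liver line bear multiple cis-driven reporter transcription units. Reporter mRNA after 24 h exposure is reverse-transcribed, amplified, labelled and resolved by capillary electrophoresis, with gain- or loss-of-signal fitting relative to DMSO.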

The nature of assay [4]: ATG_NF_kB_CIS: Attagene CIS-FACTORIAL HepG2 Assay for human Nuclear Factor Kappa B (NF-kB) (AID 2282991). The conditions noted are these: HepG2 Attagene cis-factorial NF-kB reporter mRNA; actives raise or lower the signal. In short, it runs like this:
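Endpoint from a 52-component multiplexed HepG2 reporter panel: cis-regulated transcription units transiently transfected, 24 h dosing, reporter mRNA quantified by RT-PCR and capillary electrophoresis, scored as increase or decrease against DMSO.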

A short description of assay [5]: ATG_NRF2_ARE_CIS: Attagene CIS-FACTORIAL HepG2 Assay for human Nuclear Factor Erythroid 2 Related Factor 2 (NFR2) response to Antioxidant Response Elements (ARE) (AID 2282992). Conditions: HepG2 Attagene ARE/NRF2 reporter, transcription factor activity; actives raise or lower the signal. In short, it runs like this: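 Multiplexed reporter mRNA profiling in HepG2 after a 24 h chemical exposure. Curves fitted in both directions relative to DMSO negative control.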

Assay [6] is described as follows: ATG_Oct_MLP_CIS: Attagene CIS-FACTORIAL HepG2 Assay for human Octamer-Binding Transcription Factor (Oct) (AID 2282993). The conditions noted are these: HepG2 Attagene cis-factorial Oct reporter, mRNA; actives raise or lower the signal. In short, it runs like this: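 Cells of the HepG2 line express promoter-controlled reporter sequences whose mRNA levels, after 24 h treatment, are measured by RT-PCR and capillary electrophoresis. Increases and decreases are scored relative to DMSO.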

Assay [7] addresses Cellular tumor antigen p53 (Homo sapiens) (UniProt P04637). As to the kind of experiment: ATG_p53_CIS: Attagene CIS-FACTORIAL HepG2 Assay for human p53 Transcription Factor (AID 2282994). The conditions noted are these: HepG2 p53 cis-element reporter, Attagene mRNA; actives raise or lower the signal. In outline:
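Multiplexed reporter mRNA assay in human HepG2 liver cells; cis-regulated units report endogenous factor activity. Values come from bidirectional curve fitting against DMSO negative control after 24 h treatment.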

Assay [8] can be described thus: BSK_3C_uPAR: BioMAP Diversity Plus: 3C Assay for Urokinase-type plasminogen activator receptor (uPAR) Biomarker Activity (AID 2282998). The conditions noted are these: BioMAP 3C HUVEC, uPAR biomarker ELISA; actives raise or lower the signal. In short, it runs like this:
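Endothelial primary cells of human umbilical vein origin received test chemical; 24 h later uPAR was assayed by ELISA. Fitting was bidirectional, DMSO as negative control.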
On the technique in general: In an ELISA, binding on a coated surface is turned into a signal by an enzyme label.

A short description of assay [9]: BSK_3C_VCAM1: BioMAP Diversity Plus: 3C Assay for Vascular cell adhesion molecule 1 (VCAM1) Biomarker Activity (AID 2282999). Conditions: BioMAP 3C HUVEC, VCAM1 ELISA, cytokine-stimulated; actives raise or lower the signal. In outline: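 Endothelial cells from human umbilical vein are treated with test chemical. At 24 h, VCAM-1 is measured by ELISA, and responses in either direction are fitted relative to DMSO.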

The source made the active and inactive calls. How the source made its calls: active means hit-call score of the fitted dose curve at least 0.9, where 1 is the maximum; inactive means score below 0.9.

Chain of Cellular tumor antigen p53 (Homo sapiens) (P04637 whole entry, looked up): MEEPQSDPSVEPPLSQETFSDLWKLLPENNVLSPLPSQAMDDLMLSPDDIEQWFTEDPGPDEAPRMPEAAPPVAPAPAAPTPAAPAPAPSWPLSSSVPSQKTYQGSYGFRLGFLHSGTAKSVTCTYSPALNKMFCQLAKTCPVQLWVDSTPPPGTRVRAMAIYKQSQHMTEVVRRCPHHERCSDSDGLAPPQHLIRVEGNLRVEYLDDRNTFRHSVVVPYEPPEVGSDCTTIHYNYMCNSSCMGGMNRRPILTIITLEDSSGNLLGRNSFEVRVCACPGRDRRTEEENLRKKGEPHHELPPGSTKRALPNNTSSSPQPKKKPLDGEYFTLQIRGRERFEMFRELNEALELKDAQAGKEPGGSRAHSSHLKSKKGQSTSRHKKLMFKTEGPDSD
Chain of Nuclear respiratory factor 1 (Homo sapiens) (Q16656 whole entry, looked up): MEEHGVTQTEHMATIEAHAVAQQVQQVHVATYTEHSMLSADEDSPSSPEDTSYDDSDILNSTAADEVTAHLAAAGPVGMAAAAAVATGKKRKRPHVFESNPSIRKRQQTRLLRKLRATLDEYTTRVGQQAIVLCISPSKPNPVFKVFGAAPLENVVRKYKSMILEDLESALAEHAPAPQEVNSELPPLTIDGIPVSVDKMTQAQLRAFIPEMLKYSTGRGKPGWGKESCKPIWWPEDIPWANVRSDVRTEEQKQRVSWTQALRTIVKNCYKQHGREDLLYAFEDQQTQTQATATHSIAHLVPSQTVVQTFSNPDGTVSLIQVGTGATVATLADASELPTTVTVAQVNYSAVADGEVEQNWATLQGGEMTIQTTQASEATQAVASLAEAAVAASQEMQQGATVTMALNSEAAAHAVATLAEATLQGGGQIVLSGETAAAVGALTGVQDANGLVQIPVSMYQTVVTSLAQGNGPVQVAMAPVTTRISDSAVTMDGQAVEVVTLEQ
Chain of Myc proto-oncogene protein (Homo sapiens) (P01106 whole entry, looked up): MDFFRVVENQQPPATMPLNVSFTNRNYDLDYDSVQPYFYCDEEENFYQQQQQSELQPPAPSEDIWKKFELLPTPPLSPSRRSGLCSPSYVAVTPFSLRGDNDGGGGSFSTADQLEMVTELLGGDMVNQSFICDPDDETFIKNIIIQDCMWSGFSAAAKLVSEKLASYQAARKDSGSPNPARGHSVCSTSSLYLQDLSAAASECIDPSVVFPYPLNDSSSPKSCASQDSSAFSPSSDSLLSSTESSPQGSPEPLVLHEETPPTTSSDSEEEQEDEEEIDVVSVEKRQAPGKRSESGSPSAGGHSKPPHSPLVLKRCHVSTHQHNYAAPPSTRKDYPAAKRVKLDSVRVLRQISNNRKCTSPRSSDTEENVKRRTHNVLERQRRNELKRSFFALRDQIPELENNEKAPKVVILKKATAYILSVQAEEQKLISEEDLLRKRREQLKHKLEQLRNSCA

For the molecule `CCCc1ccc(N)cc1`, the outcome in assay [1], in [2], in [3], in [4], in assay [5] and in assay [6] was inactive. The outcome in [7] was inactive.

Take `CC(=O)CC(C)(C)C1CCCCC1`: the call in [1], in assay [2], in [3], in assay [4], in assay [5] and in assay [6] was inactive. Further, the result in [7] was inactive.

Take `O=c1cc[nH]cc1`: the call in [1], in assay [2], in [3], in assay [4], in assay [5] and in assay [6] was inactive. Also, the result in [7] was inactive.

Consider `CN(C)c1ccc(C=O)cc1`, for which the outcome in [1], in assay [2], in assay [3], in assay [4], in [5] and in [6] was inactive. Also, the result in [7] was inactive.

As for `CCCCCCOC(C)=O`, the molecule was called inactive in assay [1], in [2], in assay [3], in assay [4], in assay [5] and in [6]. In addition, in assay [7], the outcome was inactive.

`CCCCCCCCOS(=O)(=O)O`: the molecule was classed as inactive in assay [1], in assay [2], in assay [3], in [4], in assay [5] and in [6]. For the same molecule, the molecule was classed as inactive in assay [7].

Turning to `CC(=O)c1cccnc1`, the molecule was called inactive in assay [1], in [2], in assay [3], in [4], in assay [5] and in assay [6]. For the same molecule, the outcome in [7] was inactive.

With `CC(C)N1C(=O)c2ccccc2C1=O`, the result in assay [1], in assay [2], in assay [3], in assay [4], in assay [5] and in assay [6] was inactive. In addition, the result in [7] was inactive.

Take `CCCCCC#CC(=O)OC`: the result in [1], in [2], in assay [3], in assay [6] and in assay [7] was inactive. Further, the figures for the AC50 in assay [4] and in assay [5] were 23.1 µM (active) and 23.9 µM (active), respectively.

Consider `CC(C)OB(OC(C)C)OC(C)C`, for which the call in assay [1], in assay [2], in assay [3], in assay [4], in assay [5] and in assay [7] was inactive.

On to `CCCCOCCOCCO`, for which the call in [1], in [2], in assay [3], in assay [4], in assay [5] and in [6] was inactive. Further, the molecule was classed as inactive in assay [7], in [8] and in assay [9].

Take `CC/C=C\CCCCO`: the result in [1], in assay [2], in assay [3], in [4], in assay [5] and in assay [6] was inactive. Further, in assay [7], the molecule was called inactive.

As for `CC1=CCC(C(C)(C)O)CC1` (centres undefined), the outcome in assay [1], in assay [2], in [3], in assay [4], in assay [5] and in assay [7] was inactive.

For the molecule `CCCCCCCCCCCCOCCOS(=O)(=O)O`, the outcome in assay [1], in [2], in [3], in assay [4], in [5] and in assay [6] was inactive. Moreover, the result in assay [7] was inactive.

As to `CC(O)COCC(C)O` (centres undefined), the result in assay [1], in [2], in assay [3], in assay [4], in assay [5] and in assay [6] was inactive. The molecule was classed as inactive in assay [7].

Consider `COC(=O)c1ccc(C(=O)OC)cc1`, for which the molecule was called inactive in assay [1], in assay [2], in assay [3], in [4], in [5] and in assay [6]. For the same molecule, the call in assay [7], in assay [8] and in [9] was inactive.

With `CCCCCCCCOC(C)=O`, the molecule was called inactive in assay [1], in assay [2], in assay [3], in assay [4], in [5] and in [7].

Turning to `c1ccc(Sc2ccccc2)cc1`, the call in assay [1], in assay [2], in assay [3], in assay [4], in assay [5] and in assay [6] was inactive. Further, the AC50 in assay [8] was 32 µM (active); in assay [9], 39.1 µM (active).

As for `CC(C)Cc1ccc(C(C)C(=O)O)cc1` (centres undefined), the outcome in assay [1], in assay [2], in [3], in assay [4], in assay [5] and in assay [6] was inactive. Also, the call in [7], in [8] and in [9] was inactive.

Consider `OC[C@@H](O)[C@H](O)[C@@H](O)[C@@H](O)CO`, for which the molecule was called inactive in assay [1], in assay [2], in assay [3], in assay [4], in assay [5] and in [6]. For the same molecule, the molecule was classed as inactive in assay [7].

Turning to `CC(C)CCCC(C)(C)O`, the result in assay [1], in assay [2], in assay [3], in assay [4], in assay [5] and in assay [6] was inactive. The molecule was classed as inactive in [7], in [8] and in assay [9].

For the molecule `CC1=CC(C)C(C=O)C(C)C1` (centres undefined) (tested in a mixture with another compound), the molecule was called inactive in [1], in assay [2], in assay [3], in assay [4], in assay [5] and in assay [6]. In addition, the molecule was called inactive in [7], in [8] and in assay [9].

Turning to `NC(=O)c1c(Cl)cccc1Cl`, the call in assay [1], in assay [2], in [3], in assay [4], in assay [5] and in assay [6] was inactive. Also, the result in assay [8] and in [9] was inactive.

For the molecule `CCCCCCC(O)CCOC(C)=O` (centres undefined), the call in assay [1], in assay [2], in assay [3], in assay [4], in assay [5] and in assay [7] was inactive.

Regarding `CCOC(=O)CCCCCCCCC(=O)OCC`, the molecule was classed as inactive in assay [1], in [2], in assay [3], in [4], in [5] and in assay [6]. Further, the molecule was classed as inactive in assay [7], in [8] and in assay [9].

For `CC(=O)OCC=C(C)CCC=C(C)CCC=C(C)C`, the AC50 in assay [1] was 154 µM (active); in assay [2], 157 µM (active); in [5] it was 49.5 µM (active). The molecule was classed as inactive in [3], in assay [4], in assay [6], in assay [8] and in assay [9].

In the case of `C=C(C)C(=O)OCCC[Si](OC)(OC)OC`, the molecule was called inactive in assay [1], in [2], in assay [3], in assay [4], in assay [5] and in assay [6]. Moreover, the molecule was called inactive in [7].

Turning to `CC=CC(=O)C1=C(C)C=CCC1(C)C`, the result in assay [1], in assay [2], in [3], in [4], in [5] and in assay [6] was inactive. For the same molecule, the call in assay [7], in assay [8] and in assay [9] was inactive.
